Laboratory results as given in PubChem BioAssay (NCI).
This is part of a sample that, as a whole, favours compounds with a hit. Of some 83,000 tested, about 20% had one in any assay.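 Step 1: grow cells in 96-well plates. Step 2: add test compound at a single concentration. Step 3: incubate 48 h. Step 4: record percent growth.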 Active and inactive are the calls of the source. How the source made its calls: active means growth percent below 10; inactive means the rest.

Legend:
Assay in all cases: NCI-60 one-dose screen, 48 h (100 = growth as untreated, 0 = no growth, -100 = all killed)
Settings in all cases: 10 µM unless noted
NCI-H23 lung = test system: NCI-H23 lung
NCI-H226 lung = test system: NCI-H226 lung
NCI-H322M lung = test system: NCI-H322M lung
HOP-62 NSCLC = test system: HOP-62 NSCLC
NCI-H460 lung = test system: NCI-H460 lung
HOP-92 NSCLC = test system: HOP-92 NSCLC
NCI-H522 lung = test system: NCI-H522 lung
A549/ATCC NSCLC = test system: A549/ATCC NSCLC
786-0 renal = test system: 786-0 renal
COLO 205 colon = test system: COLO 205 colon

Measured: growth

c1ccc(-c2cn3c(ccc4ccccc43)n2)cc1
inactive: NCI-H23 lung 70.5% | NCI-H226 lung 79% | NCI-H322M lung 77.5% | HOP-62 NSCLC 68.4% | NCI-H460 lung 20.6% | HOP-92 NSCLC 65.6% | NCI-H522 lung 44.5% | A549/ATCC NSCLC 47.1% | 786-0 renal 81.7% | COLO 205 colon 41.9%

COc1ccc(/C=C/c2nc(Nc3ccc(S(=O)(=O)NC(C)=O)cc3)c3ccccc3n2)cc1
inactive: NCI-H23 lung 85.9% | NCI-H226 lung 84% | NCI-H322M lung 38.6% | HOP-62 NSCLC 81.2% | NCI-H460 lung 64.7% | HOP-92 NSCLC 67.8% | NCI-H522 lung 76.3% | A549/ATCC NSCLC 42% | 786-0 renal 83.6% | COLO 205 colon 49.7%

NC1=NN=C(N)C1=Cc1cc2ccccc2n2nnnc12
inactive: NCI-H23 lung 99% | NCI-H226 lung 100% | NCI-H322M lung 105% | HOP-62 NSCLC 96.8% | NCI-H460 lung 105% | HOP-92 NSCLC 87.4% | NCI-H522 lung 95% | A549/ATCC NSCLC 103% | 786-0 renal 93.9% | COLO 205 colon 99.7%

COc1cc(/C=C\c2cc(OC)c(OC)c(OC)c2)cc(NC(=O)/C=C/c2cc(OC)c(OC)c(OC)c2)c1OC
inactive: NCI-H23 lung 27.8% | NCI-H226 lung 66.6% | NCI-H322M lung 66.8% | HOP-62 NSCLC 63.7% | NCI-H460 lung 55.7% | HOP-92 NSCLC 45% | NCI-H522 lung 23.3% | A549/ATCC NSCLC 60.8% | 786-0 renal 51.6% | COLO 205 colon 38.2%

CNC(=O)c1cc(Cn2nc(C)c(NC(=O)Nc3ccc(Cl)c(C(F)(F)F)c3)c2C)ccn1
inactive: NCI-H23 lung 97.8% | NCI-H226 lung 96.6% | NCI-H322M lung 94.5% | HOP-62 NSCLC 93.4% | NCI-H460 lung 100% | HOP-92 NSCLC 106% | NCI-H522 lung 71.5% | A549/ATCC NSCLC 70% | 786-0 renal 100% | COLO 205 colon 99.9%

O=C(Cc1ccc(/C=C/C(=O)c2ncc[nH]2)cc1)Nc1ccc(Cl)cc1
inactive: NCI-H23 lung 28.6% | NCI-H226 lung 82.2% | NCI-H322M lung 42.8% | HOP-92 NSCLC 76% | NCI-H522 lung 34.2% | A549/ATCC NSCLC 33.2% | COLO 205 colon 32.9%
active: HOP-62 NSCLC 8.21% | NCI-H460 lung -35.5% | 786-0 renal 4.48%

Cn1ccnc1C(=O)/C=C/c1ccc(CC(=O)NC2CCCCC2)cc1
inactive: NCI-H23 lung 61.9% | NCI-H226 lung 92.8% | NCI-H322M lung 61% | HOP-62 NSCLC 56% | NCI-H460 lung 26% | HOP-92 NSCLC 75% | NCI-H522 lung 52.1% | A549/ATCC NSCLC 64.1% | 786-0 renal 71.3% | COLO 205 colon 67.9%

Cn1cc(-c2nc(-c3c[nH]c4c(Cl)nccc34)cs2)c2cc(F)ccc21
inactive: NCI-H23 lung 104% | NCI-H226 lung 95.5% | NCI-H322M lung 102% | HOP-62 NSCLC 88.5% | NCI-H460 lung 98.3% | HOP-92 NSCLC 98.2% | NCI-H522 lung 90.2% | A549/ATCC NSCLC 74.5% | 786-0 renal 94.7% | COLO 205 colon 99.8%

O=C(CCN1CCCC1)Nc1ccc2c(NCCCc3ccccc3)c3ccccc3nc2c1
inactive: NCI-H23 lung 14.8% | NCI-H226 lung 42.3% | NCI-H322M lung 16.6% | HOP-62 NSCLC 24.7% | HOP-92 NSCLC 21.5% | A549/ATCC NSCLC 15.5% | 786-0 renal 24.9%
active: NCI-H460 lung -72.2% | NCI-H522 lung -49.9% | COLO 205 colon -50.4%

COc1cc(/C=C/C(=O)c2nc3cc(F)ccc3nc2C)cc(OC)c1OC
inactive: NCI-H23 lung 64.6% | NCI-H226 lung 103% | NCI-H322M lung 102% | HOP-62 NSCLC 106% | NCI-H460 lung 53.5% | HOP-92 NSCLC 48.9% | NCI-H522 lung 70.3% | A549/ATCC NSCLC 65% | 786-0 renal 75.7% | COLO 205 colon 82%

COc1ccccc1/C=C1\Oc2cc(OCCN3CCCC3)ccc2C1=O
inactive: NCI-H23 lung 82.8% | NCI-H226 lung 85.3% | NCI-H322M lung 99.8% | HOP-62 NSCLC 96.4% | NCI-H460 lung 84.6% | HOP-92 NSCLC 59.5% | NCI-H522 lung 89.8% | A549/ATCC NSCLC 95.3% | 786-0 renal 82.5% | COLO 205 colon 95.4%

O=C1Nc2ccccc2/C1=C\c1c(-c2ccc(F)cc2)nc2ccccn12
inactive: NCI-H23 lung 49.1% | NCI-H226 lung 79.2% | NCI-H322M lung 83% | HOP-62 NSCLC 72.4% | NCI-H460 lung 82.6% | HOP-92 NSCLC 79.3% | NCI-H522 lung 42.6% | A549/ATCC NSCLC 89% | 786-0 renal 82.1% | COLO 205 colon 76.6%

NS(=O)(=O)c1ccc(CCN2C(=O)C3C(C2=O)C2(Cl)C(Cl)=C(Cl)C3(Cl)C2(Cl)Cl)cc1 (stereo not given)
inactive: NCI-H23 lung 92.9% | NCI-H226 lung 101% | NCI-H322M lung 104% | HOP-62 NSCLC 104% | NCI-H460 lung 104% | HOP-92 NSCLC 47.6% | NCI-H522 lung 91% | A549/ATCC NSCLC 101% | 786-0 renal 95.3% | COLO 205 colon 108%

Cc1cc2nc3c4cc([N+](=O)[O-])ccc4n(CCN(C)C)c3nc2cc1C
active: NCI-H23 lung -26.8% | NCI-H226 lung -25.3% | NCI-H322M lung -15.1% | HOP-62 NSCLC 5.3% | NCI-H460 lung 1.25% | HOP-92 NSCLC -10.7% | NCI-H522 lung -17% | A549/ATCC NSCLC -45.8% | 786-0 renal 5.9% | COLO 205 colon -42.3%

CCC(CC)NCC(C)(C)O
inactive: NCI-H23 lung 97.7% | NCI-H226 lung 109% | NCI-H322M lung 94% | HOP-62 NSCLC 119% | NCI-H460 lung 103% | HOP-92 NSCLC 105% | NCI-H522 lung 105% | A549/ATCC NSCLC 102% | 786-0 renal 107% | COLO 205 colon 120%

NS(=O)(=O)c1ccc(CCN2C(=O)C=CC2=O)cc1
inactive: NCI-H23 lung 94.6% | NCI-H226 lung 101% | NCI-H322M lung 97.3% | HOP-62 NSCLC 97.1% | NCI-H460 lung 115% | HOP-92 NSCLC 108% | NCI-H522 lung 84.6% | A549/ATCC NSCLC 104% | 786-0 renal 106% | COLO 205 colon 123%

O=C(CCN1CCCC1)Nc1ccc2c(NCCc3ccccc3)c3ccccc3nc2c1
active: NCI-H23 lung -40.2% | NCI-H226 lung -19.8% | NCI-H322M lung -19% | HOP-62 NSCLC -9.1% | NCI-H460 lung -64.8% | HOP-92 NSCLC -14.5% | NCI-H522 lung -33.4% | A549/ATCC NSCLC -5.65% | 786-0 renal -12.4% | COLO 205 colon -37.5%
